Only some compounds are listed: those with a hit (about 3.5% of all), similar ones and a draw of the others.
Pf apPOL block – Pf-apPOL DNA polymerase inhibition; Recombinant Pf-apPOL, molecular beacon fluorescence, 1.5 h; AID 1794808; actives 0.25% (n = 210,000); inhibition, % at 10 µM
mHTT-CaM PPI inh – disrupts binding of mutant huntingtin to calmodulin; P42858; AlphaScreen His-mHTT/GST-CaM binding, luminescence; inhibition, % at 15 µM; actives 3.6% (n = 190,000); AID 1671202;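 further: 0% = both proteins with DMSO and 100% = one protein alone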
Target sequence (P42858 whole entry, looked up, stated change not applied): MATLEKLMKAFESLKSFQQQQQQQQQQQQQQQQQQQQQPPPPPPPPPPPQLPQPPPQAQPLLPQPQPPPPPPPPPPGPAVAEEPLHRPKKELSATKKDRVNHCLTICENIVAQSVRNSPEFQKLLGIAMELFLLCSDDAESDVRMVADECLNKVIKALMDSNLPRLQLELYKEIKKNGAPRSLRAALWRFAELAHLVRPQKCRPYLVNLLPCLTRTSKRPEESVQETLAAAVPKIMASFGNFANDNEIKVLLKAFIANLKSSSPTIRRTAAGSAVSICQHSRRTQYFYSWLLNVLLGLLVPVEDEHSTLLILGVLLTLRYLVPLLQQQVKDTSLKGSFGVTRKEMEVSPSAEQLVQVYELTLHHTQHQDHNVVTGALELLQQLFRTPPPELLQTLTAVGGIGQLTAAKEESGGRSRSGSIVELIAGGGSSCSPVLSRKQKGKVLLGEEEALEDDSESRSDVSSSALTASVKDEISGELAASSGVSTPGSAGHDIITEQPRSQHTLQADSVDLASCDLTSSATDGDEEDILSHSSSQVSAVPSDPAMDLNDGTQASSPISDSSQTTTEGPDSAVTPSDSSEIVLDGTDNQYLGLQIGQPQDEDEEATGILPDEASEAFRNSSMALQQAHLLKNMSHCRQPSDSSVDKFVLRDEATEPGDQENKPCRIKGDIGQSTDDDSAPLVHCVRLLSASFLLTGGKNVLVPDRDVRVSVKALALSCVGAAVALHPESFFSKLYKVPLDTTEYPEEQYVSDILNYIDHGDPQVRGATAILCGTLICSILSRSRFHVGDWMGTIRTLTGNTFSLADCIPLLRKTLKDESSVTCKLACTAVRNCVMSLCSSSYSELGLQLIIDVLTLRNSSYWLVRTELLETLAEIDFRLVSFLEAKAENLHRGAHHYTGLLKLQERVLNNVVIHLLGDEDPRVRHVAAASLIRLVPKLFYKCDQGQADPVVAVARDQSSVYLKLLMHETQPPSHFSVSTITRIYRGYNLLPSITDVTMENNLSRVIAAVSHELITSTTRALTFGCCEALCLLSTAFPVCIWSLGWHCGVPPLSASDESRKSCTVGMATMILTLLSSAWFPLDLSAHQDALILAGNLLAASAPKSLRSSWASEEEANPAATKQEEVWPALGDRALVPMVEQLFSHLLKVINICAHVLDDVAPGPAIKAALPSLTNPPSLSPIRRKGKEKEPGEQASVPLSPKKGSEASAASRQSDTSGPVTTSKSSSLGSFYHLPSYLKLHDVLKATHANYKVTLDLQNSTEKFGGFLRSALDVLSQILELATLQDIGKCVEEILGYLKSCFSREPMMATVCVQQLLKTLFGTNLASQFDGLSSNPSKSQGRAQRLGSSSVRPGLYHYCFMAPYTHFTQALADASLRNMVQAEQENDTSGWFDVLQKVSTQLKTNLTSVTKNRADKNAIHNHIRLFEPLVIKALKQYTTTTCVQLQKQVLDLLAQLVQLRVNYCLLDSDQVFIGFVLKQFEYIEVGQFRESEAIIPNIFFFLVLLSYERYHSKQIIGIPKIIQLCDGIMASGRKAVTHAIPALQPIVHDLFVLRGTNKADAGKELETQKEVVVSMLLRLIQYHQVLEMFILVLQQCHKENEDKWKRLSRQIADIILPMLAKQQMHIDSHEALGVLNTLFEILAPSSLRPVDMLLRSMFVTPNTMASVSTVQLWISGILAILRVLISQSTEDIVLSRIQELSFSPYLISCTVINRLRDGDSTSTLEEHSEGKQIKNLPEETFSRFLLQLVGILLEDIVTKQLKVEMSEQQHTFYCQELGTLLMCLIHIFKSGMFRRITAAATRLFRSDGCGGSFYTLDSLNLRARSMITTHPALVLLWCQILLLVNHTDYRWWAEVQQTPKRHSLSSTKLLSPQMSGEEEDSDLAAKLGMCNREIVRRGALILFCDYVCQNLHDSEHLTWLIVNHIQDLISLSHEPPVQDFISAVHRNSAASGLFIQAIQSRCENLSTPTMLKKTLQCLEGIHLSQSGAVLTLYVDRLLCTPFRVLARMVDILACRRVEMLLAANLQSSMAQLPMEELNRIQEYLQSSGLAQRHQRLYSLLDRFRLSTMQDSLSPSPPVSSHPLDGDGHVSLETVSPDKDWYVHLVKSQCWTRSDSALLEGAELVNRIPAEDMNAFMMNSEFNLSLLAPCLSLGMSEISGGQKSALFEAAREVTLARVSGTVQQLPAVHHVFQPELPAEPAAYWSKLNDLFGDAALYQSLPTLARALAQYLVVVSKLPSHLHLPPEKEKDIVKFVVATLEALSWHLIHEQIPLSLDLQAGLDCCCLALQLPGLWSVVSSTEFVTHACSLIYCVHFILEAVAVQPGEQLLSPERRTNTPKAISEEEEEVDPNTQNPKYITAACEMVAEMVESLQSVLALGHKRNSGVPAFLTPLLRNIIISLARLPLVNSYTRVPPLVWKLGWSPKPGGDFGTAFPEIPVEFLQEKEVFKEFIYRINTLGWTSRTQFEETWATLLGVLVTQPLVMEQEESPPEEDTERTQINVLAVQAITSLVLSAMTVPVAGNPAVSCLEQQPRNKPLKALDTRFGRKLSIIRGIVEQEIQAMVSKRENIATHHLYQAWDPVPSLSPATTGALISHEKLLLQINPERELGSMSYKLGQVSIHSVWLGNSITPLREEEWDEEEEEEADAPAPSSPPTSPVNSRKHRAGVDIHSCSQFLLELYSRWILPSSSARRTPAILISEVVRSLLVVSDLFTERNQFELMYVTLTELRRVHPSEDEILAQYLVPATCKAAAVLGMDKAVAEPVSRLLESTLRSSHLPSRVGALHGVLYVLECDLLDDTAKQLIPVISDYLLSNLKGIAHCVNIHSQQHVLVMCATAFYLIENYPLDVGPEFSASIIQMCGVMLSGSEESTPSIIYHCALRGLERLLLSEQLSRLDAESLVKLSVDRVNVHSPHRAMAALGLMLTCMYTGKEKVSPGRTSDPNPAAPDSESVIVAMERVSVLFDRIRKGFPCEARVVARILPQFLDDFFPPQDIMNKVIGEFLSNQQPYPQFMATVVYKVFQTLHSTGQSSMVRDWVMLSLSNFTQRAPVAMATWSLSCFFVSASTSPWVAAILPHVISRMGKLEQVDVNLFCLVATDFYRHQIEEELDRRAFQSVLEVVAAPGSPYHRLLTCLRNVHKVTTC
Numbers without * were called inactive; i = inactive; · = no result given. No stated cut-off is given here; in the data, active means inhibition above about 50%; inactive means the rest.

SMILES | Pf apPOL block | mHTT-CaM PPI inh
Cn1c(C(=O)N2CCCCC2)cc2c1CCN(Cc1cccc(F)c1)C2 | -6 | 33
Cc1[nH]nc(SCC(=O)Nc2cccc(Cl)c2)c1[N+](=O)[O-] | 4 | 5
O=C(Cn1[nH]c(-c2ccccc2)cc1=O)Nc1ccc(Cl)cc1 | -2 | 63*
NC(=O)c1c(NC(=O)C2CC=CCC2C(=O)O)sc2c1CCCCCC2 (stereo not drawn) | -2 | -1
CC1CN(c2ccc([N+](=O)[O-])c(NC3CC3)c2)CC(C)O1 (stereo not drawn) | · | 3
CCOc1cc(C(=O)Nc2cccc(-c3nc4ccccc4o3)c2C)cc(OCC)c1OCC | 3 | -8
CCC(C(=O)NCc1ccc(N(C)C)cc1)N1C(=O)CCCc2ccccc21 (stereo not drawn) | -7 | 15
CCCC1CCC2(CCCN2CCOC(=O)Nc2cccc(Cl)c2)CC1 (stereo not drawn) | -7 | 95*
Cn1ccc2c(N3CCCC3)cc3c(c21)C1CCC3C1 (stereo not drawn) | 1 | 25
O=C(Nc1ccc2c(c1)C1C=CCC1C(C(=O)O)N2)c1ccc(Cl)cc1Cl (stereo not drawn) | 2 | 94*
Cc1cccc(NC(c2cccc(F)c2)c2ccc3cccnc3c2O)n1 (stereo not drawn) | -44 | 99*
COCCc1noc(COC2CCCN(C(=O)c3ccsc3)C2)n1 (stereo not drawn) | -2 | -12
Cc1cc(C)cc(OCc2nc(C(=O)N3CCC(C)CC3)cs2)c1 | -2 | -4
COc1ccc(C(CC(=O)N2CCCCC2)c2c(OC)cc(OC)c3ccc(=O)oc23)cc1 (stereo not drawn) | -4 | 34
Cc1ccc2ccc(C(Nc3ccccn3)c3ccc(O)cc3)c(O)c2n1 (stereo not drawn) | 2 | 93*
Cc1ccc(CNC(=O)Cn2cc3c(n2)CCCCCC3)cc1 | -1 | -6
O=C(NCCN1CCN(c2cccc(C(F)(F)F)c2)CC1)C1(n2cccc2)CCCCC1 | -5 | 97*
O=C(Nc1nnc(C2CC(=O)N(c3ccccc3)C2)o1)c1cccc(Cl)c1 (stereo not drawn) | -2 | 61*
CCCC(C)C(=O)N1CC(C)CC(C)C1 (stereo not drawn) | -3 | 12
CC(=O)NC1=NN(C(C)=O)C(c2ccc(OCc3ccccc3)c(OCc3ccccc3)c2)S1 (stereo not drawn) | 0 | 38
O=C(NC1CCN(C(=O)C2CCCC2)C1)C1CCC1 (stereo not drawn) | 5 | 6
Cc1ccccc1NC1=C(N2CCOCC2)C(=O)c2ccccc2C1=O | 2 | 5
CC(C)NC(=O)C1(c2ccc(NS(C)(=O)=O)cc2)CCCCC1 | -3 | 4
COc1ccc(N=c2scc(-c3ccc4c(c3)OCCO4)n2CCO)cc1 | -2 | 53*
N#C/C(=C\c1ccco1)c1nc(-c2ccccc2)cs1 | -3 | -10
SMILES | Pf apPOL block | mHTT-CaM PPI inh
Cc1ccc(-c2c(C#N)c(SCC(=O)c3ccc(O)c(O)c3)nc3c2CCCC3)o1 | -1 | 69*
CC(C)C1C(=O)N(Cc2cn(CCC3OCCCO3)nn2)CCS(=O)(=O)N1Cc1ccc(-c2cccc(N(C)C)c2)cc1 (stereo not drawn) | -6 | 61*
COc1ccc(NC(=O)Cn2c(-c3ccccc3F)nc3ccccc3c2=O)cc1OC | -1 | 1
Cc1cc(=O)n(C(NC(=O)c2ccccc2)C(=O)c2ccccc2)cn1 (stereo not drawn) | -2 | -3
COc1ccc(/C=C/c2ccc3c(Cl)ccc(O)c3n2)cc1 | -3 | 79*
N#C/C(=C\c1cc2c(cc1Br)OCO2)c1ccc([N+](=O)[O-])cc1 | 3 | 7
CS(=O)(=O)N1CCN(c2c(Cl)cncc2Cl)CC1 | -12 | ·
O=C(Nc1ccc2c(c1)OCO2)C1CCCN(c2nnc3ccc(Cl)cn23)C1 (stereo not drawn) | -2 | 11
Cc1nc2c(C(=O)NCCc3ccccc3)cnn2c(C)c1Cc1ccc(Cl)cc1 | -5 | -7
NC1=NC(c2ccccc2)=CC(c2ccccc2)S1 (stereo not drawn) | · | 7
CC1C(C#N)=C(N)SC(N)=C1C#N | -3 | 98*
CN1CCN(C2CCCN(Cc3cccc(Cl)c3)C2=O)CC1 (stereo not drawn) | -3 | -2
C=CCc1c(C)nc(SCC(=O)Nc2ccc(Cl)cc2C)[nH]c1=O | 2 | 2
O=C1CSC2(C(=O)Nc3ccc(Br)cc32)N1c1cccc([N+](=O)[O-])c1 (stereo not drawn) | -12 | 17
CCCNc1cc(N2CCCC(CCC(=O)N3CCN(CC(C)C)CC3)C2)ncn1 (stereo not drawn) | -6 | 10
CCOCC(=O)N1CCCC(OCc2nc(-c3cnccn3)no2)C1 (stereo not drawn) | -5 | -12
COc1ccc(N2CCN(CC(O)COc3ccc(C)c(C)c3)CC2)cc1 (stereo not drawn) | 0 | 36
CCCCOc1ccc2c(=O)c3ccc(O)cc3oc2c1 | -8 | -4
CCOC(=O)c1cnc2nc(C)ccc2c1Nc1ccc(F)c(F)c1 | -4 | 34
O=C(NCCc1csc(C2CCN(C(=O)c3ccsc3)CC2)n1)C1CC1 | 1 | 5
O=c1c2scc(-c3ccc(F)cc3)c2ncn1Cc1ccncc1 | -8 | -4
COCCNC(=O)N1CCc2[nH]nc(-c3ccccc3)c2C1 | -3 | -4
N#CC(=Cc1ccc(Cl)cc1)c1ccc(O)cc1 | -2 | ·
COc1ccccc1N1CCN(C(=O)c2ccc(Cl)cc2[N+](=O)[O-])CC1 | 7 | 7
COc1ccc(C(Nc2cccc(C)n2)c2ccc3ccc(C)nc3c2O)cc1C (stereo not drawn) | -92 | 89*
SMILES | Pf apPOL block | mHTT-CaM PPI inh
Nc1c(C(=O)Nc2nccs2)sc2nc3c(cc12)CCC3 | -9 | 26
COc1ccc(C(=O)Nc2ccccc2C(=O)Nc2ccccc2C(=O)O)cc1 | -7 | 84*
c1ccc(-c2nnc(-c3ccco3)c(-c3ccco3)n2)nc1 | · | 100*
COc1ccc(-c2ccccc2)cc1NCc1ccc(OC)c(OC)c1 | -6 | 73*
CN(C)c1cccc(OCc2noc(-c3cccc(Cl)c3)n2)c1 | -21 | 62*
Cc1nc2c(C)cccn2c(=O)c1NC(=O)COc1ccc(Cl)cc1Cl | 1 | -11
O=C(Nc1ccccn1)c1cc(Br)ccc1Cl | 3 | 3
CCc1nn(-c2ccc(C)cc2)c(CC)c1C(=O)N1CCN(CC)CC1 | -2 | 16
O=C(c1ccccc1)c1cc(Cl)cc2c1NC(C(=O)O)C1CC=CC21 (stereo not drawn) | -1 | 6
C=CCn1c(=N)c(C(=O)NC2CCCCC2)cc2c(=O)n3cc(C)ccc3nc21 | 5 | 0
COc1ccc2[nH]cc(CCN3CC(C(=O)Nc4nc5ccc(C)cc5s4)CC3=O)c2c1 (stereo not drawn) | -2 | 56*
COc1c(C(=O)N2CCN(c3ccccc3)CC2)sc2cccc(F)c12 | 0 | 64*
FC(F)(F)c1cccc(CN2CC(c3nc(Cc4ccccc4)no3)C2)c1 | -4 | 62*
CC(=O)c1ccc(NC(=O)CN(C)S(=O)(=O)c2ccc3[nH]c4c(c3c2)CCCC4)cc1 | -2 | 41

Source: PubChem (University of Kansas High Throughput Screening Laboratory)
